Inconclusive results are not listed. Active and inactive are the calls of the source. Unless noted, calls come from the whole dose curve; as a rule, active = well fitted curve in the direction sought with a large enough effect; inconclusive = small, poorly fitted or top-dose-only effect, or another doubt; inactive = no such curve, though single readings can be large; an effect the other way counts as inactive or inconclusive.
How the values were obtained:
[1] = biological target: Methanococcus maripaludis chaperonin (MmCpn) (UniProt Q6LX38); test: High-Throughput Screening for Modulators of Cytosolic Chaperonin Activity: MmCpn Primary Screen (AID 488978); note: 0% is about no effect
Sequence of Methanococcus maripaludis chaperonin (MmCpn) (Q6LX38 1-543): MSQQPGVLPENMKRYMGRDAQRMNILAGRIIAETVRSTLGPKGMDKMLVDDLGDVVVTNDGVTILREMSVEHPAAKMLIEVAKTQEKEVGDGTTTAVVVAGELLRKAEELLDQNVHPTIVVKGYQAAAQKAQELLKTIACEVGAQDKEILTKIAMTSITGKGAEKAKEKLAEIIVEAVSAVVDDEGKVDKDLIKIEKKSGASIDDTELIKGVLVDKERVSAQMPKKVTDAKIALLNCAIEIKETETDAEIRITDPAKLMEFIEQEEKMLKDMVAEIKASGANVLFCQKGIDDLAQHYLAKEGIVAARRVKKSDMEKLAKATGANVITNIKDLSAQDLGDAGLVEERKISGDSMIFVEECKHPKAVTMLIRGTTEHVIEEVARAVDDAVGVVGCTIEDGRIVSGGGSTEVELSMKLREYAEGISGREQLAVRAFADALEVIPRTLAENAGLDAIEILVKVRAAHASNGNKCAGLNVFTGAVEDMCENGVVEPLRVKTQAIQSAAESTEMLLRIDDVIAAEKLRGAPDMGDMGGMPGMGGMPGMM
Summary of the method: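 HTRF readout (320 nm excitation, 590/665 nm emission) of ADP generated by 50 nM MmCpn hydrolysing 30 uM ATP during 10 min at 37C; compound preincubated 5 min RT.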

[2] = biological target: D(1A) dopamine receptor (Homo sapiens) (UniProt P21728); test: HTS Assay for Allosteric Agonists of the Human D1 Dopamine Receptor: Primary Screen for Agonists (AID 488981); note: 0% is about no effect
Sequence of D(1A) dopamine receptor (Homo sapiens) (P21728 whole entry, looked up): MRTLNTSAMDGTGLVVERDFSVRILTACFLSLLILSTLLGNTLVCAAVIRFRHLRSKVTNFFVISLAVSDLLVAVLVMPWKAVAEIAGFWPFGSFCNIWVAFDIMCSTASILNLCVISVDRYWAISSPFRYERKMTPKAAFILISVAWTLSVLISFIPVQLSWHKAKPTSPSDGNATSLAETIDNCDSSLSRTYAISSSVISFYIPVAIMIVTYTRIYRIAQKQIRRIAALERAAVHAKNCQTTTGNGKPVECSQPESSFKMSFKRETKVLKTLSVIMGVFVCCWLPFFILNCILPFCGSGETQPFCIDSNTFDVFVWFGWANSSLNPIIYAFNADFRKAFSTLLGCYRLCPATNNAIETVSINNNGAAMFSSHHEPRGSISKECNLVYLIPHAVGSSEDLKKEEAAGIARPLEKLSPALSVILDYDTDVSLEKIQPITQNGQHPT
Summary of the method: (§1)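 Tetracycline-induced HEK293 T-REx cells force-coupled to calcium signalling were incubated overnight at 30 C and dye-loaded at room temperature. Calcium flux over 180 s after compound addition flagged agonists; a further 180 s read after EC20 dopamine flagged potentiators.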

[3] = biological target: D(1A) dopamine receptor (Homo sapiens) (UniProt P21728); test: HTS Assay for Allosteric Agonists of the Human D1 Dopamine Receptor: Primary Screen for Potentiators (AID 488982); note: 0% is about no effect
Summary of the method: as §1

[4] = biological target: D(1A) dopamine receptor (Homo sapiens) (UniProt P21728); test: HTS Assay for Allosteric Agonists of the Human D1 Dopamine Receptor: Primary Screen for Antagonists (AID 488983);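 note: calcium flux response to an EC80 dopamine challenge measured with no-wash dye; % is set by controls: 0 for no effect and ±100 for the full control effect; nearly all actives have a fitted effect of over 65% in size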
Summary of the method: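 Calcium flux readout, no-wash dye, inducible HEK293 T-REx D1 line (force-coupled). Compound added after 10 s baseline, 180 s kinetic read; then dopamine at EC80, further 180 s read.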

[5] = qHTS for Inhibitors of Cell Surface uPA Generation: Validation Assay (AID 493164);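 note: RAW 264.7 macrophage cells exposed to compound for 18 h; 0% is about no effect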
Summary of the method: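 Compounds are titrated over seven points (2.45 nM–38.3 uM final) onto pre-plated RAW 264.7 cells and incubated for 18 h. Retained intracellular ATP, measured with ATP-Lite, indicates blocked lethal factor entry.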

[6] = biological target: Peptidyl-prolyl cis-trans isomerase NIMA-interacting 1 (Homo sapiens) (UniProt Q13526); test: qHTS Validation Assay to Find Inhibitors of Pin1 (AID 504536; active = well fitted inhibition curve with a large enough effect in the polarisation, with a control signal flat, not every such curve was filed as active; the % refers to the polarisation;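 note: 0% = full Pin1 enzyme wells and -100% = no-enzyme wells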)
Sequence of Peptidyl-prolyl cis-trans isomerase NIMA-interacting 1 (Homo sapiens) (Q13526 whole entry, looked up): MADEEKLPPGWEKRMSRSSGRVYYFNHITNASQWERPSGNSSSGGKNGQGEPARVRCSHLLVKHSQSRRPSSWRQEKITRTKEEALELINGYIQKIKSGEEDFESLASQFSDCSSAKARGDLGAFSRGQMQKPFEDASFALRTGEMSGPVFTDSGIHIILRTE
Summary of the method: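 Fluorescence polarization competition: compounds (titration) displace HiFluor-488-labeled Pin1-1b peptide from Pin1 (0.3 uM final) in pH 7.5 HEPES buffer with DTT, 10 min at room temperature; %Activity normalized to no-enzyme wells, curves fitted.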

[7] = biological target: Phosphoglycerate kinase, glycosomal (Trypanosoma brucei brucei) (UniProt P07378); test: qHTS Validation Assay to Find Inhibitors of Phosphoglycerate Kinase (AID 504547);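 note: control wells lack PGK and mark full inhibition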
Sequence of Phosphoglycerate kinase, glycosomal (Trypanosoma brucei brucei) (P07378 whole entry, looked up): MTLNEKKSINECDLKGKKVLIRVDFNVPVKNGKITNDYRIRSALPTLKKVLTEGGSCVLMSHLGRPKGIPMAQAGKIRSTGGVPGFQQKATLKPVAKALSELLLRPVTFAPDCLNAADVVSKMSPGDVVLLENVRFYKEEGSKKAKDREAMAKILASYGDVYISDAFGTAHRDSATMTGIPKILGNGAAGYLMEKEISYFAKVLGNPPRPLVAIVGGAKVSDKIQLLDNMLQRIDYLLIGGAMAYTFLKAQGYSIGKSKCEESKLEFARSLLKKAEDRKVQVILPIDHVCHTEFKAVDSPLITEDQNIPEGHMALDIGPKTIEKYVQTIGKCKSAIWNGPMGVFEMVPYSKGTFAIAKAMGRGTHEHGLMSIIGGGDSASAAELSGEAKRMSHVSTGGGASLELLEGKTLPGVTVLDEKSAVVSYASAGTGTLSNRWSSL
Summary of the method: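 In TEA buffer (100mM, pH 7.6) containing 5mM MgCl2 and 0.01% Tween-20, the GAPDH-coupled PGK reaction proceeded for 60 minutes at room temperature before a single luminescence reading using Kinase-Glo Plus.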

[8] = biological target: phosphoglycerate mutase (Leishmania major) (UniProt Q4Q090); test: qHTS Validation Assay to Find Inhibitors of Phosphoglycerate Mutase (AID 504548);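 note: end-point luminescence from Kinase-GloPlus after the PGAM reaction; series mostly up to about 58 µM; % is set by controls: 0 for no effect and ±100 for the full control effect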
Sequence of phosphoglycerate mutase (Leishmania major) (Q4Q090 1-553): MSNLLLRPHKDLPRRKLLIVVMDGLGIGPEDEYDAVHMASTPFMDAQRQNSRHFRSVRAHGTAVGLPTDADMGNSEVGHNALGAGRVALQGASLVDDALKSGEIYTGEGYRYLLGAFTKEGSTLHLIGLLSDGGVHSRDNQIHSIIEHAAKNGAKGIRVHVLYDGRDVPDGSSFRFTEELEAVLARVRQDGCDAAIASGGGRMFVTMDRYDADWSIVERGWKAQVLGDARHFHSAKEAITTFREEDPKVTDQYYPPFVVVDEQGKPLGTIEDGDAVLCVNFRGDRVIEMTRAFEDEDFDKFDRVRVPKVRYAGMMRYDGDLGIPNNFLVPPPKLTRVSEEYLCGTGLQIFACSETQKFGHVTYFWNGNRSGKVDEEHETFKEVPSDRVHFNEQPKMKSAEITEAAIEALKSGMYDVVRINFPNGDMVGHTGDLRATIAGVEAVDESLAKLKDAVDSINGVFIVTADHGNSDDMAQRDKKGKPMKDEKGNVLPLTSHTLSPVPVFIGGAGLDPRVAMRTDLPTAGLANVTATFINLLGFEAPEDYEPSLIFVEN
Summary of the method: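 Inhibition of L. major PGAM was assessed by Kinase-GloPlus luminescence following a 45-minute room-temperature reaction with enzyme at 1.25nM final.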

[9] = qHTS for Inhibitors of ATXN expression: Validation (AID 588378); note: nearly all actives have a fitted effect of over 75% in size; note: potency is the fitted concentration of half-maximal effect
Summary of the method: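 After a 2 h attachment and 24 h compound incubation, HEK293-ATXN2-FFLuc wells are read for fluorescence at 405 nm excitation/525 nm emission as a viability measure, then for Bright-Glo luminescence reflecting ATXN2 expression.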

[10] = biological target: ATPase family AAA domain-containing protein 5 (Homo sapiens) (UniProt Q96QE3); test: Validation screen for small molecules that inhibit ELG1-dependent DNA repair in human embryonic kidney (HEK293T) cells expressing luciferase-tagged ELG1 (AID 493107);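 note: cells co-treated with the DNA-damaging agent 5-fluorouridine alongside compound; series mostly up to about 46 µM; % is set by controls: 0 for no effect and ±100 for the full control effect; inhibitors lower the ELG1-luciferase luminescence signal; nearly all actives have a fitted effect of over 70% in size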
Summary of the method: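 ELG1-luciferase HEK293T reporter; 5-fluorouridine + compound/DMSO, 16 hr, 37 °C, 5% CO2; ONE-Glo 30 min RT; luminescence read, qHTS format.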

[11] = qHTS for Inhibitors of ATXN expression: Validation of Cytotoxic Assay (AID 588349); note: % is set by controls: 0 for no effect and ±100 for the full control effect
Summary of the method: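 Cytotoxicity counter-screen: HEK293 cells exposed to compound titrations, 72 hr, 37 degrees C. Read-out is intracellular ATP (CellTiter Glo luminescence) as a viability measure.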

[12] = biological target: Transient receptor potential cation channel subfamily V member 1 (Homo sapiens) (UniProt Q8NER1); test: HTS Assay for Compounds that Act as Enhancers of the Vanilloid Receptor 1 (AID 488979); note: 0% is about no effect
Sequence of Transient receptor potential cation channel subfamily V member 1 (Homo sapiens) (Q8NER1 whole entry, looked up): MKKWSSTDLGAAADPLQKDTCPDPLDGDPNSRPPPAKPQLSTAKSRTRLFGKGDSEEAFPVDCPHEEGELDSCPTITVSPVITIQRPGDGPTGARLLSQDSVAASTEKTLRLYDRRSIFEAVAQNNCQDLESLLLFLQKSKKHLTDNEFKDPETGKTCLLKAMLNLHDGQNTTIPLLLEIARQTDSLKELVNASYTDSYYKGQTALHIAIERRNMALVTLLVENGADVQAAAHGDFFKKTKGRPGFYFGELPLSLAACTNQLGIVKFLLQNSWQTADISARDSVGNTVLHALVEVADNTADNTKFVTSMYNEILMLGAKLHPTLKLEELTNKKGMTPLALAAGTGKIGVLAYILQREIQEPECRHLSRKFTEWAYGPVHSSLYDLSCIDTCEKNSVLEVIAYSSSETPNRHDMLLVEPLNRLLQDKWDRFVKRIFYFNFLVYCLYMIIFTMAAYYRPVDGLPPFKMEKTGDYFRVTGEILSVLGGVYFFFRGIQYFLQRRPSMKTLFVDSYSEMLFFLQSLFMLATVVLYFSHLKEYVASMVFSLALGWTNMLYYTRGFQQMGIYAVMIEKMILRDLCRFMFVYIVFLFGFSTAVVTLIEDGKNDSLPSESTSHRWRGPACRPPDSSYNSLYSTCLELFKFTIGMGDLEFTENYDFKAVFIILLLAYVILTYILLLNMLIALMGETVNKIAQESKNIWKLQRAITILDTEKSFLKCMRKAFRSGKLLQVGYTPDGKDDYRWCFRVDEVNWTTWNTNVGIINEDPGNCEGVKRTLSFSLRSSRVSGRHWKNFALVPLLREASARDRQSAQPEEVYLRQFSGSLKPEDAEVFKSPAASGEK
Summary of the method: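 TRPV1-expressing cells loaded with Fluo-8 calcium dye; compounds added and calcium influx read kinetically for 3 min (agonist phase), then capsaicin at EC20 added and read 2 min more for enhancement. Fluorescence ex 480/em 520 nm.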

[13] = biological target: Thyrotropin receptor (Homo sapiens) (UniProt P16473); test: qHTS Assay for Antagonists of the Thyroid Stimulating Hormone Receptor (AID 488980); note: series mostly up to about 58 µM; 0% is about no effect
Sequence of Thyrotropin receptor (Homo sapiens) (P16473 whole entry, looked up): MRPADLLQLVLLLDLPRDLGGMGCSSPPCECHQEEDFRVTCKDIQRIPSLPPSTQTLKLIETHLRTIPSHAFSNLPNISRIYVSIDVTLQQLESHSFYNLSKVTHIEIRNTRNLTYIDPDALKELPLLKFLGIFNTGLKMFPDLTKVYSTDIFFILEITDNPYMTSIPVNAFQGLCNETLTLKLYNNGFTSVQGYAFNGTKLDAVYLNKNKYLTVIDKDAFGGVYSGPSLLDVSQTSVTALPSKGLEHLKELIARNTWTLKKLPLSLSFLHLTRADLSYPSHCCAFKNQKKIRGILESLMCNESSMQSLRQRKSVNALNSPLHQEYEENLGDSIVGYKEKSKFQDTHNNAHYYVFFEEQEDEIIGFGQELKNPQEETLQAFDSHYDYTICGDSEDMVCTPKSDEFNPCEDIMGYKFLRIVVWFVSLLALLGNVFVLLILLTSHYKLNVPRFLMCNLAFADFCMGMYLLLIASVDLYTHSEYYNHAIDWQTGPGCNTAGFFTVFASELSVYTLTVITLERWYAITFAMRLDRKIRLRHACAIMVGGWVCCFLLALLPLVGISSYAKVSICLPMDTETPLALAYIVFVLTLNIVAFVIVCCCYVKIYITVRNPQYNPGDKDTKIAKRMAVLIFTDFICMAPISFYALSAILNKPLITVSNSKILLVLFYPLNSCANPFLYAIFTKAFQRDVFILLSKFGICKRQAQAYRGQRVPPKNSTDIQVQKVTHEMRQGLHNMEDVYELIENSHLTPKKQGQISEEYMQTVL
Summary of the method: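 Inhibition of TSH-stimulated cAMP accumulation was quantified by homogeneous time-resolved FRET in TSHR-transfected HEK293 cells. Agonist: TSH, 4 nM final (EC80).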

[14] = biological target: Thyrotropin-releasing hormone receptor (Homo sapiens) (UniProt P34981); test: qHTS for Small Molecule Agonists and Allosteric Enhancers of Human TRH Receptor: Validation Screen for Agonists (AID 493127;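 active = calcium activation more than 3 SD above the typical response in the agonist read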;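 note: intracellular calcium rise by fluo-8 fluorescence before TRH EC20 addition; 0% is about no effect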); conditions: TRH receptor agonist cell assay; at 2 µM; hits give high values
Sequence of Thyrotropin-releasing hormone receptor (Homo sapiens) (P34981 whole entry, looked up): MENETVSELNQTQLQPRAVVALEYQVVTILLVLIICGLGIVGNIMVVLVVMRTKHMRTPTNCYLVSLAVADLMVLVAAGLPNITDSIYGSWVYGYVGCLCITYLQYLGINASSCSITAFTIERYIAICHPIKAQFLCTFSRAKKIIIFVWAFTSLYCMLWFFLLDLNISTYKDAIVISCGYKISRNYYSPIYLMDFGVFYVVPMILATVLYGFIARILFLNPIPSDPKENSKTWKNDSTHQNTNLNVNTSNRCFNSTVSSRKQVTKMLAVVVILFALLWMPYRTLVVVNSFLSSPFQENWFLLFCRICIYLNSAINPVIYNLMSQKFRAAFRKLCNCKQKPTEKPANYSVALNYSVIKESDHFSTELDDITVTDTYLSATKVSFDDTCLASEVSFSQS
Summary of the method: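 Read-out: intracellular calcium release measured kinetically by FDSS (fluo-8, ex 480/em 530 nm), 1 reading/s after a 10-cycle baseline. TRHR cells, 2000/well, cultured 18 h at 33.5C, dye-loaded at room temp. Compound-evoked positive calcium signal flags agonists.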

[15] = biological target: Galactokinase (Homo sapiens) (UniProt P51570); test: qHTS Validation Assay for Inhibitors of Human Galactokinase (GALK) (AID 493189); note: 0% is about no effect
Summary of the method: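 Enzyme activity is inferred from ATP consumption: human GALK phosphorylates galactose (100 uM) using 35 uM ATP for 1 h at room temperature, and luciferase-based Kinase-Glo Plus reports unconsumed ATP.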

[16] = Validation screen for small molecules that induce DNA re-replication in SW480 colon adenocarcinoma cells (AID 504364); note: 0% is about no effect
Summary of the method: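 Read-out: total Hoechst intensity of nuclei by fluorescence scanning imager; hits raise the fraction of nuclei with elevated DNA content. Cells received compound for 48 hr at 37 C before a 40 min stain.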

[17] = biological target: Glucocorticoid receptor (Homo sapiens) (UniProt P04150); test: qHTS assay for small molecule antagonists of glucocorticoid receptor signaling (AID 588533; active = well fitted inhibition curve with a large enough effect in the signal ratio, with a control signal flat, not every such curve was filed as active; the % refers to the signal ratio;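 note: cells stimulated with 2 nM dexamethasone as agonist; % is set by controls: 0 for no effect and ±100 for the full control effect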)
Sequence of Glucocorticoid receptor (Homo sapiens) (P04150 whole entry, looked up): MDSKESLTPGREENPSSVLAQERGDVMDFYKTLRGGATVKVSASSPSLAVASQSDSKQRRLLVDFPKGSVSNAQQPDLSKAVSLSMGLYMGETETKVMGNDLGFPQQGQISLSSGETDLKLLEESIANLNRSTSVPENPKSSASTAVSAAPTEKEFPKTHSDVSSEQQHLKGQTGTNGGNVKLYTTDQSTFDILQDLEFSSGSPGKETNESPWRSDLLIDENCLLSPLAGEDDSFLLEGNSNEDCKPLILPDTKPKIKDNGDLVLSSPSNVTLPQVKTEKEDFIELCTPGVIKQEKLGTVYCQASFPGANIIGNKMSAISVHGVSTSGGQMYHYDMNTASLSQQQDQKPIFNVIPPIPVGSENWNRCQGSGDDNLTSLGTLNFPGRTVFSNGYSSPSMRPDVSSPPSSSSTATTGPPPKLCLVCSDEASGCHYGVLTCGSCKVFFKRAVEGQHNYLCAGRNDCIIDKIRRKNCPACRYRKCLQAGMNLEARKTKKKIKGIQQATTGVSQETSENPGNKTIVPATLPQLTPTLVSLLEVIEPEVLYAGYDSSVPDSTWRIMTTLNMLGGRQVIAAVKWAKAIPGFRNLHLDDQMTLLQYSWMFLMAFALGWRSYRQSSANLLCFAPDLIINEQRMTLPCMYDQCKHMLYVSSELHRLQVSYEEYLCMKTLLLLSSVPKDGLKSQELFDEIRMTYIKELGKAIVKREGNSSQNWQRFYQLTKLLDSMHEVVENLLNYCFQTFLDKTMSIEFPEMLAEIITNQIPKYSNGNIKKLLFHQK
Summary of the method: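 Antagonist-mode qHTS: compound titrations added to GRE-bla HeLa cells, then dexamethasone 2 nM final; 18 h, 37 C. CCF4 FRET fluorescence normalized to dexamethasone and DMSO; IC50 from Hill fit.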

C=CCc1cccc(C=NNC(=O)CN2CCN(Cc3ccccc3)CC2)c1O
active: Potency [9] 3.55 µM
inactive: outcome [1] | outcome [2] | outcome [3] | outcome [4] | outcome [5] | outcome [6] | outcome [7] | outcome [8]

C[C@H]1O[C@@H](n2cc(F)c(=O)[nH]c2=O)[C@H](O)[C@H]1O
inactive: outcome [1] | outcome [2] | outcome [3] | outcome [4] | outcome [10] | outcome [5] | outcome [6] | outcome [7] | outcome [8] | outcome [11] | Potency [9]

CCNC(=O)[C@H]1O[C@@H](n2cnc3c(N)nc(NCCc4ccc(CCC(=O)O)cc4)nc32)[C@H](O)[C@H]1O
inactive: outcome [12] | outcome [13] | activation [14] 0.188% | outcome [15] | outcome [16]

C[C@@H]1C[C@H]2[C@@H]3CCC4=CC(=O)C=C[C@]4(C)[C@@]3(F)[C@@H](O)C[C@]2(C)[C@@]1(O)C(=O)CO
inactive: outcome [17]
